# PubChem BioAssay (NCATS)
# “And” between values parts separate entries of the source, which are not always exact repeats. Identical values can stand only once. Inconclusive results are not listed. Entries that show only a call come without a potency. More than one record can exist for a structure, and the calls need not agree. The source made the active and inactive calls. The call rests on the fitted dose curve; in most records, active means well fitted curve in the direction sought with a large enough effect; inconclusive means small, poorly fitted or top-dose-only effect, or another doubt; inactive means no such curve, though single readings can be large; an effect the other way counts as inactive or inconclusive.
# Key:
# [1] = Primary qHTS for inhibitors of nuclear receptor binding SET domain protein 2 (NSD2) in an isogenic RCH-ACV NSD2 p.E1099K mutant (9B) (AID 1645876); further: nearly all actives have a fitted effect of over 70% in size; further: potency means the concentration at half of the fitted maximal effect
# [2] = Primary qHTS for inhibitors of nuclear receptor binding SET domain protein 2 (NSD2) in an RCH-ACV wild type WT cells (2C) (AID 1645877); further: nearly all actives have a fitted effect of over 70% in size; further: potency means the concentration at half of the fitted maximal effect
# [3] = molecular target: Rap guanine nucleotide exchange factor 3 (Homo sapiens) (UniProt O95398); experiment: Confirmatory qHTS for antagonist of cAMP-regulated guanine nucleotide exchange factor 3 (EPAC1) (AID 1645880); further: nearly all actives have a fitted effect of over 55% in size
# Outline: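 Nucleotide exchange uses 100 nM EPAC1, 250 nM RAP1B-BODIPY-GDP and 50 uM GDP, with compounds in a concentration-titration series. After 5 min at room temperature, fluorescence (480 nm ex/540 nm em) is read every 5 min for 30 min. Data are normalized to control ATA and DMSO.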
# [4] = molecular target: Rap guanine nucleotide exchange factor 3 (Homo sapiens) (UniProt O95398); experiment: Confirmatory qHTS for agonist of cAMP-regulated guanine nucleotide exchange factor 3 (EPAC1) (AID 1645881);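 further: EPAC1 catalysed release of BODIPY-GDP from Rap1B seen as fluorescence loss; nearly all actives have a fitted effect of over 75% in size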
# [5] = molecular target: Rap guanine nucleotide exchange factor 4 (Homo sapiens) (UniProt Q8WZA2); experiment: Confirmatory qHTS for agonist of cAMP-regulated guanine nucleotide exchange factor 4 (EPAC2) (AID 1645884);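 further: nucleotide exchange releases bodipy-GDP from Rap1 and this lowers its fluorescence; nearly all actives have a fitted effect of over 65% in size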
# [6] = molecular target: Rap guanine nucleotide exchange factor 4 (Homo sapiens) (UniProt Q8WZA2); experiment: Confirmatory qHTS for antagonist of cAMP-regulated guanine nucleotide exchange factor 4 (EPAC2) (AID 1645885); further: nearly all actives have a fitted effect of over 25% in size; further: potency means the concentration at half of the fitted maximal effect
# [7] = molecular target: Rap guanine nucleotide exchange factor 3 (Homo sapiens) (UniProt O95398); experiment: Counterscreen qHTS for antagonist of cAMP-regulated guanine nucleotide exchange factor 3 (EPAC1) (AID 1645888);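 further: fluorescence loss as bound BODIPY-GDP is released from Rap1B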
# Source text: Assay Provider (PI): Xiaodong Cheng Ph.D. The University of Texas Medical Branch, […], TX MLPCN Grant: NS066510 In multi-cellular eukaryotic organisms, the effects of cAMP are transduced by two ubiquitously-expressed intracellular cAMP receptors, the classic protein kinase A/cAMP-dependent protein kinase (PKA/cAPK) and the more recently discovered exchange protein directly activated by cAMP/cAMP-regulated guanine nucleotide exchange factor (EPAC/cAMP-GEF). Both PKA and EPAC are ubiquitously expressed in all tissues, and an increase in intracellular cAMP levels will lead to the activation of both PKA and EPAC. Therefore, careful dissections of the individual role and relative contribution of EPAC and PKA within the overall cAMP signaling in various model systems are critical for further elucidating the mechanism of cAMP signaling. To date no EPAC-specific antagonists and agonist, as well as isoform-specific agonists have been reported, and developing EPAC-specific pharmacological probes to determine the physiological functions that EPAC play in the overall cAMP-mediated signaling remains a major challenge within the research field. Furthermore, identified regulators of EPAC may lead to new mechanism-based therapeutic strategies specifically targeting the EPAC / cAMP-signaling components as EPAC has been implicated to play important roles in major human pathological conditions such as diabetes, heart disease, and cancer. This qHTS will be used to screen the Molecular Libraries Small Molecule Repository (MLSMR) as a concentration-titration series using the NCGC unique quantitative screening (qHTS) platform to find activators for EPAC1. In addition, this assay will also be used as a counterscreen for the EPAC2 qHTS. This fluorescent based assay is developed and validated for EPAC1 that measures exchange using EPAC effector Rap1 complex with BODIPY-GDP, a GDP analog with a tethered fluorophores. Activators are identified by monitoring the change in fluorescence signal as the exchanged free BODIPY-GDP has a reduced fluorescence compared to Rap1-bound BODIPY-GDP. Increase in signal (activation) is the desired outcome for the EPAC1 agonist while no activity in this assay is desired for the EPAC2 agonist counterscreen. Reference: [1] de Rooij, J., Zwartkruis, F. J., Verheijen, M. H., Cool, R. H., Nijman, S. M., Wittinghofer, A., and Bos, J.L. (1998) Nature 396, 474-477. Kawasaki, H., Springett, G. M., Mochizuki, N., Toki, S., Nakaya, M., Matsuda, M., Housman, D. E., and Graybiel, A. M. (1998) Science 282, 2275-2279.
# EPAC1 Counterscreen PROTOCOL TABLE SEQUENCE No. (e.g., 1, 2, 3, etc.); […] (e.g., Cells, Incubation, Reagent, etc.); VALUE and DESCRIPTION. 1. Reagent. 3 uL. [1x] 250 nM Rap1B-BODIPY-GDP, and 50 uM GDP. 2a. Compound. 23 nL. Control 6,572 uM cAMP (working concentration). 2b, 2c. Compound. 23 nL. Control activator and inhibitor; 234 - 30,000 uM cAMP and 16.4 - 10,000 uM. 2d. Compound. 46 nL. MLSMR follow-up library; 0.64 - 10,000 uM. 3. Time. 15 sec, 1000rpm. Centrifuge. 4. Time. 5 min. Incubation at room temperature. 5. Detector. Fluorescence. (Read 1), Ex/Em = 480 nm / 540 nm. 6. Time. 30 min. Incubation at room temperature. 7. Detector. Fluorescence. (Read 2), Ex/Em = 480 nm/ 540 nm. 8. Reagent. 1uL. Dispense either [4x] 10 uM cAMP or buffer. 9. Time. 15 sec, 1000 rpm. Centrifuge. 10. Time. 5 min. Incubation at room temperature. 11. Detector. Fluorescence. (Read 3), Ex/Em = 480 nm / 540 nm. 12. Time. 30 min. Incubation at room temperature. 13. Detector. Fluorescence. (Read 4), Ex/Em = 480 nm / 540 nm. […]
# [8] = molecular target: Rap guanine nucleotide exchange factor 3 (Homo sapiens) (UniProt O95398); experiment: Counterscreen qHTS for agonist of cAMP-regulated guanine nucleotide exchange factor 3 (EPAC1) (AID 1645889); further: nearly all actives have a fitted effect of over 40% in size; further: potency means the concentration at half of the fitted maximal effect
# Outline: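 Measured: fluorescence of BODIPY-GDP bound to Rap1B, which falls as exchange proceeds. Conditions include 50 uM competing GDP, 5 and 30 min reads, and a later cAMP challenge for antagonist detection.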
# Chain of Rap guanine nucleotide exchange factor 3 (Homo sapiens) (O95398 whole entry, looked up): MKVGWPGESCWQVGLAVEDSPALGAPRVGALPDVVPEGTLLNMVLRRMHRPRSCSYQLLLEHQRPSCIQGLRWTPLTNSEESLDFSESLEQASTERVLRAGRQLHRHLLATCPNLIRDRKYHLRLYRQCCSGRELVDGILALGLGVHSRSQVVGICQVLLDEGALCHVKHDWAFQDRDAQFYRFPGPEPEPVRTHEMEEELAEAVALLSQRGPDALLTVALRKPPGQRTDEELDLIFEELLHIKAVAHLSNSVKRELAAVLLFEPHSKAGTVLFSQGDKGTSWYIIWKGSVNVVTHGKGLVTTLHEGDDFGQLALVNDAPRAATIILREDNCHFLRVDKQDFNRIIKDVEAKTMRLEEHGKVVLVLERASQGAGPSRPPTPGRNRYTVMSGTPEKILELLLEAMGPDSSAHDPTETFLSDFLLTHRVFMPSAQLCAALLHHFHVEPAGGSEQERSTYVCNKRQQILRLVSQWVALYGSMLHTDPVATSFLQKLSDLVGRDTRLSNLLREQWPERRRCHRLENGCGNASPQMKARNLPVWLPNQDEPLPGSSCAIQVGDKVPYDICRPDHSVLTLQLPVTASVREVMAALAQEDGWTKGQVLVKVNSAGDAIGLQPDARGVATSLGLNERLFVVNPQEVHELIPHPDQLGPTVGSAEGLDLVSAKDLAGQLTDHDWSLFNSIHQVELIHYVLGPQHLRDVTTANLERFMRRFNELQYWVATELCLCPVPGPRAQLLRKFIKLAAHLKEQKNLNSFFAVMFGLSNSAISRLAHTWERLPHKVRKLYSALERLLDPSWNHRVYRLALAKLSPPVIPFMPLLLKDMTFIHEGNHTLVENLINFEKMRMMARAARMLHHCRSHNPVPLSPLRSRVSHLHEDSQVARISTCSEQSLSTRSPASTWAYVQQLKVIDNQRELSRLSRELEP
# Chain of Rap guanine nucleotide exchange factor 4 (Homo sapiens) (Q8WZA2 whole entry, looked up): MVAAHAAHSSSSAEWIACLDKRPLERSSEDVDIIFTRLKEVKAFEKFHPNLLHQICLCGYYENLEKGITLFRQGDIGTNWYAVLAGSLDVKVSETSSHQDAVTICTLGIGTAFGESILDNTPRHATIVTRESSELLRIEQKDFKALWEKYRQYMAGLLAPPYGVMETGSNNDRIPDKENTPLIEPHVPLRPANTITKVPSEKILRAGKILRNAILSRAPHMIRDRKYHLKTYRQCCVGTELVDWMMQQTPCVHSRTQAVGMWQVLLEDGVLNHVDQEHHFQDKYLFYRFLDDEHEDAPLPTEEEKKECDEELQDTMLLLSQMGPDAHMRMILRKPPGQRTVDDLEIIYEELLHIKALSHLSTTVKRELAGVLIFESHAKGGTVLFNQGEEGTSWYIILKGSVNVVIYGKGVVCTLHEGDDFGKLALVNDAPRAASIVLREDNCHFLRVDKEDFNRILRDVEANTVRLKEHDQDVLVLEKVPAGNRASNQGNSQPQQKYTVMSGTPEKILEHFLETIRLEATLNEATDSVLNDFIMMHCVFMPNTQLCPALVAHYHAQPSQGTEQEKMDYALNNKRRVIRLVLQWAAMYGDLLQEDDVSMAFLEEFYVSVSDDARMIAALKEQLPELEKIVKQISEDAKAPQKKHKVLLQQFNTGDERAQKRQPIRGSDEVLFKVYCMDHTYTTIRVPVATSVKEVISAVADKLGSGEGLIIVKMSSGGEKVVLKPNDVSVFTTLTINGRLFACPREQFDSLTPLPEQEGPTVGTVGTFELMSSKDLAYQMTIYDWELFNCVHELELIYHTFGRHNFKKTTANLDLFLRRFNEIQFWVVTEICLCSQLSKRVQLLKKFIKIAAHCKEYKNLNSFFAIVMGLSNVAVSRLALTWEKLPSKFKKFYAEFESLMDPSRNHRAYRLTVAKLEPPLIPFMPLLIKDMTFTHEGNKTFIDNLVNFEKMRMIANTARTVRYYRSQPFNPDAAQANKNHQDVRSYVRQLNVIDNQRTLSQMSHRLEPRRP
compound,measurement,setting,value
CC1(C)O[C@@H]2C[C@H]3[C@@H]4CCC5=CC(=O)CC[C@]5(C)[C@@]4(F)[C@@H](O)C[C@]3(C)[C@]2(C(=O)CCl)O1,Potency,[1],inactive
same,Potency,[2],inactive
Cc1cc(O)c(C(C)C)cc1Cl,Potency,[1],inactive
same,Potency,[2],inactive
C[C@H]1[C@H](NC(=O)/C(=N/OC(C)(C)C(=O)O)c2csc(N)n2)C(=O)N1S(=O)(=O)O (stereo in doubt),Potency,[1],inactive
same,Potency,[2],inactive
Cc1ccnc(NS(=O)(=O)c2ccc(N)cc2)n1,Potency,[1],inactive
same,Potency,[2],inactive
O=C(O)CCCCC(=O)O,Potency,[1],inactive
same,Potency,[2],inactive
N[C@H](Cc1c[nH]c2ccccc12)C(=O)O,Potency,[1],inactive
same,Potency,[2],inactive
COc1cc(-c2ccc(=O)[nH]n2)ccc1OC(F)F,Potency,[1],inactive
same,Potency,[2],inactive
Cc1cccc(C)c1NC(=O)CN1CCN(CCCC(c2ccc(F)cc2)c2ccc(F)cc2)CC1,Potency,[1],23.7 µM (active)
same,Potency,[2],11.9 µM (active)
CC(=O)Oc1ccc2c(c1)CC[C@@H]1[C@@H]2CC[C@]2(C)[C@@H](O)CC[C@@H]12,Potency,[1],13.3 µM (active)
same,Potency,[2],8.41 µM (active)
same,Potency,[3],inactive
same,outcome,[4],inactive
same,Potency,[5],inactive
same,Potency,[6],inactive
C=C1C[C@H]2[C@@H]3C=C(C)C4=CC(=O)CC[C@]4(C)[C@H]3CC[C@]2(C)[C@@]1(OC(C)=O)C(C)=O,Potency,[1],23.7 µM (active)
same,Potency,[2],4.22 µM (active)
CCCCCCCCCCCCCCCCCC(=O)OCC(O)CO (stereo unspecified),Potency,[1],inactive
same,Potency,[2],inactive
CC1=C(C(=O)OC(C)C)C(c2cccc([N+](=O)[O-])c2)C(C(=O)OC2CN(C(c3ccccc3)c3ccccc3)C2)=C(N)N1 (stereo unspecified),Potency,[1],inactive
same,Potency,[2],inactive
same,Potency,[3],inactive
same,outcome,[4],inactive
same,Potency,[5],inactive
same,Potency,[6],inactive
CN1CCC(=C2c3ccccc3Sc3ccccc32)CC1,Potency,[1],16.8 µM (active)
same,Potency,[2],11.9 µM (active)
CCN1CCN(c2cc3c(cc2F)c(=O)c(C(=O)O)cn3C2CC2)CC1,Potency,[1],inactive
same,Potency,[2],inactive
Nc1ccc(C(=O)Nc2ccccc2N)cc1,Potency,[1],9.44 µM (active)
same,Potency,[2],8.41 µM (active)
COc1c2occc2c(OC)c2c(=O)cc(C)oc12,Potency,[1],inactive
same,Potency,[2],inactive
CCOC(=O)c1cccc(N)c1,Potency,[1],inactive
same,Potency,[2],inactive
CCOC(=O)COc1ccc2c(C)c(CCN(CC)CC)c(=O)oc2c1Cl,Potency,[1],inactive
same,Potency,[2],inactive
OC[C@H]1O[C@H](O[C@]2(CCl)O[C@H](CCl)[C@@H](O)[C@@H]2O)[C@H](O)[C@@H](O)[C@H]1Cl,Potency,[1],inactive
same,Potency,[2],inactive
Cc1c(C)n(Cc2ccccc2)c2ccc(C(=O)OCCN(C)C)cc12,Potency,[1],10.6 µM (active)
same,Potency,[2],9.44 µM (active)
CCCCC(CC)CN=C(N)NC(N)=NCCCCCCN=C(N)NC(N)=NCC(CC)CCCC (stereo unspecified),Potency,[1],0.75 µM (active)
same,Potency,[2],0.841 µM (active)
C[n+]1c2cc(N)ccc2cc2ccc(N)cc21 (tested in a mixture with another compound),Potency,[1],1.5 µM (active)
same,Potency,[2],1.19 µM (active)
same,Potency,[3],inactive
same,Potency,[6],inactive
C[C@]12CCC(=O)C=C1CC[C@H]1[C@@H]3CC[C@](O)(C(=O)CO)[C@@]3(C)C[C@H](O)[C@@]12F,Potency,[2],0.0106 µM (active)
COc1ccc(/C=C/C(=O)c2ccc(OC)cc2OC)cc1,Potency,[1],11.9 µM (active)
same,Potency,[2],10.6 µM (active)
same,outcome,[4],inactive
same,Potency,[5],inactive
same,Potency,[6],15.6 µM (active) and inactive
same,outcome,[7],inactive
same,Potency,[8],inactive
COc1cccc2c1C(=O)c1c(O)c3c(c(O)c1C2=O)C[C@@](O)(C(C)=O)C[C@@H]3O[C@H]1C[C@H](N)[C@H](O)[C@H](C)O1,Potency,[1],2.7 nM (active) and 18.6 nM (active)
same,Potency,[2],0.0024 µM (active)
same,Potency,[3],inactive
same,outcome,[4],inactive
same,Potency,[5],inactive
same,Potency,[6],inactive
same,"activity change, negative = inhibition",[7],47.7% [at 30.8 µM] (inactive)
same,Potency,[8],14.1 µM (active)
Cc1ccc(Nc2c(F)cccc2Cl)c(CC(=O)O)c1,Potency,[2],inactive
